According to PubChem BioAssay AID1690 (NMMLSC, 2009):
Potency and affinity values are given separately. Active and inactive are the calls of the source.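 Rule for the calls: active = combined score above 51, weighing potency under 20 µM and fitted curve span over 20%; inactive = the rest.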

target: Broad substrate specificity ATP-binding cassette transporter ABCG2 (Homo sapiens) (UniProt Q9UNQ0); test: blockers of JC-1 export by ABCG2 – Ig-MXP3 cells, flow cytometry, dose response (AID 1690); conditions: JC-1 efflux; series mostly up to 33.3 µM; inhibition: at the top concentration
Sequence (Q9UNQ0 whole entry, looked up): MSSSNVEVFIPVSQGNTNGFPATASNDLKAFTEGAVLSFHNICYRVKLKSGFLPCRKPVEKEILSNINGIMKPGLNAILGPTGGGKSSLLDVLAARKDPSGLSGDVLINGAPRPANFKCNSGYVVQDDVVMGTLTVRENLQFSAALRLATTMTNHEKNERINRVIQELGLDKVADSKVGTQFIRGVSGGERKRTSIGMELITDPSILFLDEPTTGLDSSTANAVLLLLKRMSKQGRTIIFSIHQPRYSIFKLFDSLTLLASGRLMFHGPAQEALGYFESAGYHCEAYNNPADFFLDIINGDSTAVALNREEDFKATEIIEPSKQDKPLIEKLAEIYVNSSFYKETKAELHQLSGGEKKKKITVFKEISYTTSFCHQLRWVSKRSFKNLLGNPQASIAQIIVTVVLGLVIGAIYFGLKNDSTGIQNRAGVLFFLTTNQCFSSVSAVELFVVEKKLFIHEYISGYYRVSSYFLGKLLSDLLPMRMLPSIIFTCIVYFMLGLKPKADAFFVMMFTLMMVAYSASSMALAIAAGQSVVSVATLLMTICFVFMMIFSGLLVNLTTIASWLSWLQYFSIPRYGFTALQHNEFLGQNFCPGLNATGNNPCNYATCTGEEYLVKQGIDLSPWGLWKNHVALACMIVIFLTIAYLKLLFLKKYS

inhibition, inactive:
CC(=O)Nc1ccc(Nc2ccc(S(=O)(=O)C(F)(F)F)cc2[N+](=O)[O-])cc1 42.1%, COc1ccc(/C=N/NC(=O)c2cccnc2)cc1CN1CCN(c2ccc(F)cc2)CC1 60%, CCCCn1c(O)c(N=Nc2ccccn2)c2ccccc21 85.4% [at 66.6 µM], CCCCN1/C(=C/c2ccc3ccccc3[n+]2CC)Sc2ccccc21 100% [at 66.6 µM], CCN1/C(=C\C=C\c2oc3ccc4ccccc4c3[n+]2CC)Oc2ccc3ccccc3c21 46.5% [at 66.6 µM], Cc1nc2cc(-c3cccc(F)c3)nn2c(N2CCN(C(=O)c3ccco3)CC2)c1C 74.5%, CCN(CC)C1=CC2=CC(=C(C#N)C#N)CCC2CC1 (stereo unspecified) 100% [at 66.6 µM], CN(C)c1ccc(/C=C2\SC(=S)N(Nc3ncc(C(F)(F)F)cc3Cl)C2=O)cc1 58.1%, CNc1nc2cc([N+](=O)[O-])c([N+](=O)[O-])cc2nc1NC 80.2% [at 11.1 µM], N#CC(C#N)=C1C=C2C=C(N3CCOCC3)CCC2CC1 (stereo unspecified) 57.5%, CN1CCN(C2=CC3=CC(=C(C#N)C#N)CCC3CC2)CC1 (stereo unspecified) 30.5%, N#CC(C#N)=C1C=C2C=C(N3CCCCCC3)CCC2CC1 (stereo unspecified) 100%, COc1ccccc1Nc1nc2nonc2nc1N1CCCCC1C (stereo unspecified) 9.37% [at 66.6 µM], COc1ccc(CCNC(=O)COC(=O)/C=C/c2ccc(OC)c(OC)c2)cc1 51.7%, COC(=O)c1cc(NC(=O)c2ccccc2)c(=O)oc1/C=C/Nc1ccc(Oc2ccccc2)cc1 -230% [at 66.6 µM], CCOC(=O)c1sc2cc([N+](=O)[O-])cc(SCC(C)C)c2c1N -5.78% [at 66.6 µM]
